According to PubChem BioAssay (EPA / NIEHS):
Records with an inconclusive call do not appear. More than one record can exist for a structure, and the calls need not agree. The source made the active and inactive calls. Rule for the calls: active = hit-call score of the fitted dose curve at least 0.9, where 1 is the maximum; inconclusive = response in the unintended direction; inactive = score below 0.9.

How the values were obtained:
[1] = molecular target: Nuclear receptor subfamily 1 group I member 2 (Mus musculus) (UniProt O54915); experiment: ATG_mPXR_XSP1: Attagene TRANS-FACTORIAL Multi-Species (XSP1) HepG2 Assay for mouse Pregnane X Receptor (PXR) (AID 2283803)
Sequence of Nuclear receptor subfamily 1 group I member 2 (Mus musculus) (O54915 whole entry, looked up, the tested form may be a part): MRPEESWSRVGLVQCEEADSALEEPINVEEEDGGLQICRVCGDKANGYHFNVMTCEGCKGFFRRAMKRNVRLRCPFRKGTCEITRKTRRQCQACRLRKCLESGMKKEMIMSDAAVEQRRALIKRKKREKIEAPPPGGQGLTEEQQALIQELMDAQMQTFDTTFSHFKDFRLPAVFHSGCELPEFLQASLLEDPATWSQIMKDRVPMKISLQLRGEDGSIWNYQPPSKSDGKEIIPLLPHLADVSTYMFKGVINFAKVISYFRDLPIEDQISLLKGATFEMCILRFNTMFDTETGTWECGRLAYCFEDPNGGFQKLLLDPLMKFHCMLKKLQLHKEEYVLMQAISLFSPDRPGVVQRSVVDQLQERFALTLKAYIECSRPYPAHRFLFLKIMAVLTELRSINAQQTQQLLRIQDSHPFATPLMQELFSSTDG
Method in brief: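 Transiently transfected HepG2 cells expressing a receptor-Gal4 chimera drive a GAL4-UAS reporter; 3 nM 6-alpha-fluorotestosterone included. Reporter mRNA read 24 h post-dose by RT-PCR and capillary electrophoresis; gain of signal relative to DMSO.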

[2] = molecular target: frog Thyroid hormone Receptor alpha (TRa), thra-a (gene 397942) (UniProt P15204); experiment: ATG_frTRa_XSP1: Attagene TRANS-FACTORIAL Multi-Species (XSP1) HepG2 Assay for frog Thyroid hormone Receptor alpha (TRa) (AID 2283804)
Sequence of frog Thyroid hormone Receptor alpha (TRa), thra-a (gene 397942) (P15204 whole entry, looked up, the tested form may be a part): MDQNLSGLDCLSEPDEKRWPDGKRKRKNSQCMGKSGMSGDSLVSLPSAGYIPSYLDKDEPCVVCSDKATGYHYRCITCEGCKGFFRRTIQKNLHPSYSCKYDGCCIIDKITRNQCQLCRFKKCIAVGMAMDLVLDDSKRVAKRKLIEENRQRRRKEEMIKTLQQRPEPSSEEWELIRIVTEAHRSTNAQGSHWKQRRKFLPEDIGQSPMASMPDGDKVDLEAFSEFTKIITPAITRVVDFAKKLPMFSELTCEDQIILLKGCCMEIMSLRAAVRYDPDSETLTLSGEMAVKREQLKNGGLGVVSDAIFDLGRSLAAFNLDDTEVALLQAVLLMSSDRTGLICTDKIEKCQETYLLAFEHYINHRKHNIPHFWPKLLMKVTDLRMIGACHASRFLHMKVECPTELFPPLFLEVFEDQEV
Method in brief: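 Reporter transcript induction, measured by RT-PCR with 6-FAM labelling and capillary electrophoresis, 24 hr after dosing transiently transfected HepG2 cells expressing a frog TRa-GAL4 fusion; medium contained 3 nM 6-alpha-fluorotestosterone; increase over DMSO scored.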

[3] = molecular target: human Thyroid hormone Receptor alpha (TRa), THRA (gene 7067) (UniProt P10827); experiment: ATG_hTRa_XSP1: Attagene TRANS-FACTORIAL Multi-Species (XSP1) HepG2 Assay for human Thyroid hormone Receptor alpha (TRa) (AID 2283805)
Sequence of human Thyroid hormone Receptor alpha (TRa), THRA (gene 7067) (P10827 whole entry, looked up, the tested form may be a part): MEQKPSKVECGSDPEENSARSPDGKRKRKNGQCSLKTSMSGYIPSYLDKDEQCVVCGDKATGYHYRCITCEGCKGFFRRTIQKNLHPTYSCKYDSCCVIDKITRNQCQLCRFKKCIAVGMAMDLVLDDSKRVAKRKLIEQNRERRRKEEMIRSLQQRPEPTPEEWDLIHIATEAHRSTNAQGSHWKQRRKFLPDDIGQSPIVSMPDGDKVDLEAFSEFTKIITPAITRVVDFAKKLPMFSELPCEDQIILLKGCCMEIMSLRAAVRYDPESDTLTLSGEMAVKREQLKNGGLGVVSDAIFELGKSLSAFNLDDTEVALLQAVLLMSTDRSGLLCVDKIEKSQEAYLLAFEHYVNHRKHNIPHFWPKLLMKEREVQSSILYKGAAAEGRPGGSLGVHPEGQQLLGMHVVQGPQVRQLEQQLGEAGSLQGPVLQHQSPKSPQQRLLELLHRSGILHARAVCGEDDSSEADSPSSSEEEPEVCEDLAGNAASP
Method in brief: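 Reporter transcripts from the human TRa-Gal4 TRANS unit quantified by RT-PCR, fluorescent labeling and capillary electrophoresis after 24 hours of chemical exposure in transfected HepG2 cells; medium contains 3 nM 6-alpha-fluorotestosterone. Positive direction fit against DMSO.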

[4] = test system: turtle Thyroid Hormone Receptor, alpha (TRa), gene 101949057; experiment: ATG_trTRa_XSP1: Attagene TRANS-FACTORIAL Multi-Species (XSP1) HepG2 Assay for turtle Thyroid Hormone Receptor, alpha (TRa) (AID 2283806)
Procedure: ATG_XSP1_multi-species_TRANS is a cell-based, multiplexed assay created by modifying the existing Attagene TRANS-FACTORIAL system to include a panel of nuclear receptors from some or all the following species: human (Homo sapiens), mouse (Mus musculus), frog (Xenopus laevis), zebrafish (Danio rerio), chicken (Gallus gallus), and turtle (Chrysemys picta). The ECOTOX-FACTORIAL format uses HepG2, a human liver cell line, with measurements taken at 24 hours after chemical dosing in a 24-well plate. Xsp1 included 3 nM 6-alpha-fluorotestosterone to partially stimulate the androgen receptor.ATG_trTRa_XSP1 is one of 29 assay components measured or calculated from the ATG_XSP1_multi-species_TRANS assay. It is designed to make measurements of mRNA induction, a form of inducible reporter, as detected with fluorescence intensity signals by Reverse transcription polymerase chain reaction (RT-PCR) and Capillary electrophoresis technology.The assay endpoint ATG_trTRa_XSP1 was analyzed in the positive analysis fitting direction relative to DMSO as the negative control and baseline of activity. Using a type of inducible reporter, measures of mRNA for gain-of-signal activity can be used to understand the reporter gene at the transcription factor-level as they relate to the gene TR. Furthermore, this assay endpoint can be referred to as a primary readout, because this assay has produced multiple assay endpoints where this one serves a reporter gene function. To generalize the intended target to other relatable targets, this assay endpoint is annotated to the nuclear receptor intended target family, where the subfamily is non-steroidal.
(§1) Human liver HepG2 cells are transiently transfected with multiple reporter transcription units (MRTUs) in 6-well plates using FuGene 6 reagent (Roche; 3 ml FuGene/1 mg DNA). The MRTU constructs are regulated by a cis-regulating element (promoter). […] A major difference between the CIS and TRANS system is that in CIS activities of endogenous TFs are measured, whereas the TRANS assay evaluates changes in activities of exogenous, chimeric NR-Gal4 proteins. […] At the end of 24 hour incubation, total RNA was isolated using TriZol reagent (Invitrogen). The isolated RNA is then reverse-transcribed using oligo(dT) primer and Mo-MLV reverse transcriptase (Invitrogen) with DNAse I (Ambion) treatment for 30 min. The one-tenth of the produced cDNA was amplified by PCR using Taq DNA polymerase (Invitrogen) and two reporter sequence-specific primers. The PCR products were fluorescently labeled by primer extension with 6-arboxyfluorescein (6-FAM) 5'-labeled reporter sequence-specific primer (2 min at 95 C, 20 s at 68 C and 10 min at 72 C) and these products were digested with 5U of HpaI (New England Biolabs) for 2h at 37 C. The fragments were purified using Qiaquick PCR columns (Qiagen), analyzed on an ABI 3130xL genetic analyzer (Applied Biosystems) with peak positions identified by using a set of X-rhodamine (ROX)-labeled MapMarker1000 molecular weight standards (BioVentures). The raw capillary electrophoresis data was processed using Attagraph software (Attagene).

[5] = molecular target: zebrafish Thyroid Hormone Receptor alpha (TRa), thraa (gene 30670) (UniProt Q98867); experiment: ATG_zfTRa_XSP1: Attagene TRANS-FACTORIAL Multi-Species (XSP1) HepG2 Assay for zebrafish Thyroid Hormone Receptor alpha (TRa) (AID 2283807)
Sequence of zebrafish Thyroid Hormone Receptor alpha (TRa), thraa (gene 30670) (Q98867 whole entry, looked up, the tested form may be a part): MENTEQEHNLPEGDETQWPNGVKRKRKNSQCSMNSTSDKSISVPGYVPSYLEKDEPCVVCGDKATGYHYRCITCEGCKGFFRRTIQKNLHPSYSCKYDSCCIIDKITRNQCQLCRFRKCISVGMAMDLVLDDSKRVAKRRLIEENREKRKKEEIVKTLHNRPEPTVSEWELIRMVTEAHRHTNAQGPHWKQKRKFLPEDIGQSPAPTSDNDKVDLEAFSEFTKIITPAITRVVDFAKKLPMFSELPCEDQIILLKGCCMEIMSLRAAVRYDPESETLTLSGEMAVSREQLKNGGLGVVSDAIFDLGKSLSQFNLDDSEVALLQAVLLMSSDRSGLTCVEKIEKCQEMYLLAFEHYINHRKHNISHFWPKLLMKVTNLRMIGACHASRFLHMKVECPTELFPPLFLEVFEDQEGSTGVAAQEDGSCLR
Method in brief: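 Reporter transcripts driven by a chimeric zebrafish TRa–Gal4 protein were measured by RT-PCR with fluorescent labelling and capillary electrophoresis. These came from transiently transfected HepG2 cells after 24 h chemical exposure, with 3 nM 6-alpha-fluorotestosterone added; baseline was DMSO.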

[6] = molecular target: human Thyroid hormone Receptor beta (TRb), THRB (gene 7068) (UniProt P10828); experiment: ATG_hTRb_XSP1: Attagene TRANS-FACTORIAL Multi-Species (XSP1) HepG2 Assay for human Thyroid hormone Receptor beta (TRb) (AID 2283808)
Sequence of human Thyroid hormone Receptor beta (TRb), THRB (gene 7068) (P10828 whole entry, looked up, the tested form may be a part): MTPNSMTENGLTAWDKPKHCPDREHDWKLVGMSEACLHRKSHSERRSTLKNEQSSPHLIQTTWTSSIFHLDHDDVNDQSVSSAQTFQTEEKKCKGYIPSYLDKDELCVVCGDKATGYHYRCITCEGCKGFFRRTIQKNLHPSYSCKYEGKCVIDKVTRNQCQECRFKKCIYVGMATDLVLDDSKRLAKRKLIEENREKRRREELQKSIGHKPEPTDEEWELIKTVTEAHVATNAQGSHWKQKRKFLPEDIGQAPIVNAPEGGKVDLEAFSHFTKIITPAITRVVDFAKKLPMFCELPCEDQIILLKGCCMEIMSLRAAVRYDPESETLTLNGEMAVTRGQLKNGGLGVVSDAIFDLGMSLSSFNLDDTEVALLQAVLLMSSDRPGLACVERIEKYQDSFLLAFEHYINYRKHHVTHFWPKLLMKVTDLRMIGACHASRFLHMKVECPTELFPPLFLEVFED
Method in brief: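 Readout is reporter mRNA induction measured by RT-PCR, fluorescent labelling and capillary electrophoresis, fitted upward relative to DMSO. Transiently transfected human HepG2 cells expressing NR-Gal4 chimeras were dosed for 24 h, medium containing 3 nM 6-alpha-fluorotestosterone.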

[7] = ATG_M_32_XSP1: Attagene TRANS-FACTORIAL Multi-Species (XSP1) HepG2 Assay for M32 Transcription Factor (Internal Marker) (AID 2283799)
Procedure: ATG_XSP1_multi-species_TRANS is a cell-based, multiplexed assay created by modifying the existing Attagene TRANS-FACTORIAL system to include a panel of nuclear receptors from some or all the following species: human (Homo sapiens), mouse (Mus musculus), frog (Xenopus laevis), zebrafish (Danio rerio), chicken (Gallus gallus), and turtle (Chrysemys picta). The ECOTOX-FACTORIAL format uses HepG2, a human liver cell line, with measurements taken at 24 hours after chemical dosing in a 24-well plate. Xsp1 included 3 nM 6-alpha-fluorotestosterone to partially stimulate the androgen receptor.ATG_M_32_XSP1 is one of 29 assay components measured or calculated from the ATG_XSP1_multi-species_TRANS assay. It is designed to make measurements of mRNA induction, a form of inducible reporter, as detected with fluorescence intensity signals by Reverse transcription polymerase chain reaction (RT-PCR) and Capillary electrophoresis technology.This assay endpoint, ATG_M_32_XSP1, was analyzed in the positive analysis fitting direction relative to DMSO as the negative control and baseline of activity. Using a type of inducible reporter, measures of mRNA for gain-of-signal activity can be used to understand the background control at the transcription factor-level as they relate to the gene. Furthermore, this assay endpoint can be referred to as a secondary readout, because this assay has produced multiple assay endpoints where this one serves a background control function. To generalize the intended target to other relatable targets, this assay endpoint is annotated to the background measurement intended target family, where the subfamily is internal marker.
as §1

[8] = molecular target: Peroxisome proliferator-activated receptor gamma (Homo sapiens) (UniProt P37231); experiment: ATG_hPPARg_XSP1: Attagene TRANS-FACTORIAL Multi-Species (XSP1) HepG2 Assay for human Peroxisome Proliferator-activated Receptor gamma (PPARg) (AID 2283800)
Sequence of Peroxisome proliferator-activated receptor gamma (Homo sapiens) (P37231 whole entry, looked up, the tested form may be a part): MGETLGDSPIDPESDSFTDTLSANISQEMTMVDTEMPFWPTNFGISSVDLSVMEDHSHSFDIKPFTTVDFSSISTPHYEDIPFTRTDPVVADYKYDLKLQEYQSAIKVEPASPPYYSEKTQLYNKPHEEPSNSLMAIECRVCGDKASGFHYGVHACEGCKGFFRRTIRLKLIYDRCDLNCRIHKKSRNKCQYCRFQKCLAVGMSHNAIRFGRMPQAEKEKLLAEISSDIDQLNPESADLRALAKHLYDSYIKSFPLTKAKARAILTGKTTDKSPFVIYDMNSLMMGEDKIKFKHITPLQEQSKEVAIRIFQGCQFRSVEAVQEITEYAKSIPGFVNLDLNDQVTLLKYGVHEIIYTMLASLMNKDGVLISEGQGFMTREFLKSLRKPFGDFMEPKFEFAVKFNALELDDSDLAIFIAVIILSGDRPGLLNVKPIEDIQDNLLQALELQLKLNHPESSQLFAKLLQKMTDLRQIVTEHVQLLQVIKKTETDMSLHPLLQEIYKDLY
Method in brief: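 Reporter mRNA induction, measured by RT-PCR with capillary electrophoresis 24 h after dosing, scored as gain over DMSO. Transfected HepG2 cells express exogenous NR-Gal4 chimeras driving GAL4-UAS reporters; medium includes 3 nM 6-alpha-fluorotestosterone.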

[9] = test system: zebrafish Peroxisome Proliferator-activated Receptor gamma (PPARg), gene 557037; experiment: ATG_zfPPARg_XSP1: Attagene TRANS-FACTORIAL Multi-Species (XSP1) HepG2 Assay for zebrafish Peroxisome Proliferator-activated Receptor gamma (PPARg) (AID 2283801)
Method in brief: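 Trans-activation readout of chimeric zebrafish PPARg–GAL4 in transiently transfected human HepG2 cells, 24 h chemical exposure (medium includes 3 nM 6-alpha-fluorotestosterone). Reporter transcripts measured by RT-PCR and capillary electrophoresis, fitted as gain over DMSO.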

[10] = molecular target: mouse Peroxisome Proliferator-activated Receptor gamma (PPARg), Pparg (gene 19016) (UniProt P37238); experiment: ATG_mPPARg_XSP1: Attagene TRANS-FACTORIAL Multi-Species (XSP1) HepG2 Assay for mouse Peroxisome Proliferator-activated Receptor gamma (PPARg) (AID 2283802)
Sequence of mouse Peroxisome Proliferator-activated Receptor gamma (PPARg), Pparg (gene 19016) (P37238 whole entry, looked up, the tested form may be a part): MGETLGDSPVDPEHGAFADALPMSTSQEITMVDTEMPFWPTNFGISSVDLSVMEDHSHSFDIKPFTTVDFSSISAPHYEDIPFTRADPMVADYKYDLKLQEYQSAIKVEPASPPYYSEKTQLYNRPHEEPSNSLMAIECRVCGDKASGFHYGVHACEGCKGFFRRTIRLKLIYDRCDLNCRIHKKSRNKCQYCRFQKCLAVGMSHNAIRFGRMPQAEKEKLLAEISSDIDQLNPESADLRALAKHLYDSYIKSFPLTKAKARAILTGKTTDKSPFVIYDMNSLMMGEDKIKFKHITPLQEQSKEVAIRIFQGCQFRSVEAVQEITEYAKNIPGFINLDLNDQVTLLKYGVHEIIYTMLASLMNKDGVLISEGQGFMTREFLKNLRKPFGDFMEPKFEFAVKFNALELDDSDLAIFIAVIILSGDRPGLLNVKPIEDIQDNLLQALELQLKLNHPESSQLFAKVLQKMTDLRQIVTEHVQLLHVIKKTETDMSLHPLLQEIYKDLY
Method in brief: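 Readout is reporter mRNA induction, measured by RT-PCR with 6-FAM labelling, HpaI digestion and capillary electrophoresis, 24 h post-dose relative to DMSO. Transient multi-reporter transfection of human HepG2 with mouse PPARg–GAL4 fusion; 3 nM 6-alpha-fluorotestosterone included.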

Measured: AC50

C[C@]12CCC(=O)C=C1CC[C@@H]1[C@@H]2CC[C@@]2(C)[C@H]1CC[C@]2(C)O
inactive: [1] | [2] | [3] | [4] | [5] | [6]

CC(C)(c1ccccc1)c1ccc(O)cc1
inactive: [7] | [8] | [9] | [10] | [1] | [3] | [4] | [5] | [6]

CC(C)(O)C(=O)Nc1ccc([N+](=O)[O-])c(C(F)(F)F)c1
active: [3] 50 µM | [4] 30.6 µM | [6] 18.2 µM
inactive: [9] | [1] | [2] | [5]

Oc1ccc(C(c2ccc(O)cc2)(C(F)(F)F)C(F)(F)F)cc1
active: [10] 33.4 µM | [6] 62.3 µM
inactive: [7] | [1] | [2] | [3] | [4] | [5] | [6]

ClC(Cl)=C(c1ccc(Cl)cc1)c1ccc(Cl)cc1
inactive: [7] | [9] | [10] | [1] | [4] | [5] | [6]

C[C@]12CCC(=O)C=C1CC[C@@H]1[C@@H]2CC[C@]2(C)C(=O)CC[C@@H]12
inactive: [7] | [8] | [9] | [2] | [3] | [4] | [5] | [6]
active: [1] 2.3 µM

Clc1ccc(C(c2ccccc2Cl)C(Cl)(Cl)Cl)cc1 (centres undefined)
active: [1] 2.03 µM
inactive: [7] | [8] | [3] | [4] | [5] | [6]
